# Assay results from PubChem BioAssay (NCATS).
# Results filed as inconclusive are left out. Active and inactive are the calls of the source. Calls follow the shape of the dose curve; as a rule, active = well fitted cell-killing curve with a large enough effect; inconclusive = small, poorly fitted or top-dose-only effect, or effect the other way; inactive = no such curve, though single readings can be large or run the other way.
# Assay: Quantitative High-Throughput drug screen in 47 multiple myeloma cell lines against the NCATS MIPE library collection: KMS34_JCRB cell viability assay (AID 1918985); also: nearly all actives have a fitted effect of over 40% in size
# Details: KMS34 myeloma viability, CellTiter-Glo ATP luminescence, 48 h; series mostly up to 45.8 µM
# Description: PI: Beverly A. Mock Ph.D.
# Laboratory of Cancer Biology and Genetics,
# Center for Cancer Research, National Cancer Institute,
# National Institute of Health, Bethesda, Maryland
# Drug resistance and disease progression are common in multiple myeloma (MM) patients, underscoring the need for new therapeutic combinations. […] We hypothesized that effective combinations would reduce MYC expression and enhance p16 activity. […] These preclinical data identify potentially useful drug combinations for evaluation in drug-resistant MM and reveal potential mechanisms of combined drug sensitivity.
# Described herein is the primary MIPE qHTS used to cherrypick compounds. Validated compounds were then further tested for potential synergistic activiy.
# [1] Peat TJ, Gaikwad SM, Dubois W, Gyabaah-Kessie N, Zhang S, Gorjifard S, Phyo Z, Andres M, Hughitt VK, Simpson RM, Miller MA, Girvin AT, Taylor A, Williams D, D'Antonio N, Zhang Y, Rajagopalan A, Flietner E, Wilson K, Zhang X, Shinn P, Klumpp-Thomas C, McKnight C, Itkin Z, Chen L, Kazandijian D, Zhang J, Michalowski AM, Simmons JK, Keats J, Thomas CJ, Mock BA. Drug combinations identified by high-throughput screening promote cell cycle transition and upregulate Smad pathways in myeloma. Cancer Lett. 2023 Aug 1;568:216284. doi: 10.1016/j.canlet.2023.216284. Epub 2023 Jun 24. PMID: 37356470; PMCID: PMC10408729.
# SEQUENCE No. (e.g., 1, 2, 3, etc.); […] (e.g., Cells, Incubation, Reagent, etc.); VALUE and DESCRIPTION.
# 1; Cells; 5 uL; white, solid bottom 1536-well Greiner assay plate.
# 2; Compounds; 23 nL; Kalypsis pin tool (Wako USA) equipped with a 1536-well pin head to transfer to the assay plates.
# 3; Incubation; 48 hours; 37C incubation.
# 4; Reagent;5uL; CellTiter Glo (Promega).
# 5; Detector; 425V; Luminescence; Viewlux PerkinElmer.
# NOTES (numbers refer to Sequence numbers above)
# 1. The cell-based screening methods employed in this study were like those previously published. Briefly, the corresponding myeloma cell lines were screened in 1,536-well plates with 500 cells, 5-uL per well for inhibition of cell viability (assessed by measuring ATP levels with CellTiterGlo).
# 2. NCATS MIPE 4.0 library of approved and investigational drugs were added using the Kalypsis pin tool. Wells treated with DMSO only for 100% viability and media only for 0% viability were used as controls.
# 3. The assay plates were covered and incubated for 48 hours in a 37C, 5% CO2 incubator with controlled humidity.
# 4. After 48 hours, CellTilter-GloTM luminescent substrate mix (Promega) reagent was added to the assay plate and plates we incubated for 5 min at room temperature.
# 5. Signal was measured as median relative luminescence units on a ViewLux (PerkinElmer) multiplate reader.
# [1] Heske CM, Davis MI, Baumgart JT, Wilson K, Gormally MV, Chen L, Zhang X, Ceribelli M, Duveau DY, Guha R, Ferrer M, Arnaldez FI, Ji J, Tran HL, Zhang Y, Mendoza A, Helman LJ, Thomas CJ. Matrix Screen Identifies Synergistic Combination of PARP Inhibitors and Nicotinamide Phosphoribosyltransferase (NAMPT) Inhibitors in Ewing Sarcoma. Clin Cancer Res. 2017 Dec 1;23(23):7301-7311. doi: 10.1158/1078-0432.CCR-17-1121. Epub 2017 Sep 12. PMID: 28899971; PMCID: PMC6636827.
# Potency is read from the fitted curve at half-maximal effect.
row,Compound,Potency
1,C[C@H]1O[C@H](O[C@H]2[C@H](O)[C@@H](O)[C@@H](O[C@H]3[C@H](O)[C@@H](O)C(O)O[C@H]3CO)O[C@H]2CO)[C@H](O)[C@@H](O)[C@H]1N[C@H]1C=C(CO)[C@@H](O)[C@H](O)[C@@H]1O (stereo not given in full),inactive
2,CN1CCCN(C(=O)c2cccc(-c3ccc(C=C4C(=O)Nc5ccc(Cl)cc54)o3)c2)CC1,16.6 µM (active)
3,CCCNC(=O)[C@H]1O[C@H]1C(=O)N[C@H](C(=O)N1CCC[C@@H]1C(=O)OC)C(C)CC (stereo not given in full),4.18 µM (active)
4,CCC[C@H]1C[C@H](C(=O)N[C@@H]([C@@H]2O[C@@H](SC)[C@@H](O)[C@@H](O)[C@@H]2O)[C@H](C)Cl)N(C)C1,inactive
5,c1cncc(CN2CCC(n3ncc4c(N5CCOCC5)nc(-c5ccc6[nH]ccc6c5)nc43)CC2)c1,5.9 µM (active)
6,Nc1ccn(C[C@@H](CO)OCP(=O)(O)O)c(=O)n1,inactive
7,COc1cccc2c1C(=O)c1c(O)c3c(c(O)c1C2=O)C[C@@](O)(C(=O)CO)C[C@H]3O[C@H]1C[C@H](N)[C@H](O)[C@H](C)O1,0.235 µM (active)
8,O=C(C[C@@H]1CC=CCCC(=O)O[C@H](c2ccccc2)CNC1=O)NCc1ccc(Cl)cc1,inactive
9,Cc1coc2c1C(=O)C(=O)c1c-2ccc2c(C)cccc12,0.166 µM (active)
10,OCc1ccccc1O[C@@H]1O[C@H](CO)[C@H](O)[C@H](O)[C@H]1O,inactive
11,O=C1CSC(=O)N1C(CCc1ccncc1)COc1ccc(-c2cccc([N+](=O)[O-])c2)cc1 (stereo not given),8.33 µM (active)
12,C=CC(=O)Nc1cccc(Nc2nc(NC3CCC(N(C)C)CC3)nc3c2ncn3C(C)C)c1 (stereo not given),1.05 µM (active)
13,CCCCCCCCCCCC(CC1OC(=O)C1CCCCCC)OC(=O)C(CC(C)C)NC=O (stereo not given),inactive
14,CC(=O)O[C@@]12CO[C@H]1C[C@H](O)[C@@]1(C)C(=O)[C@H](O)C3=C(C)[C@@H](OC(=O)C(O)[C@@H](NC(=O)OC(C)(C)C)c4ccccc4)C[C@@](O)([C@@H](OC(=O)c4ccccc4)[C@@H]21)C3(C)C (stereo not given in full),inactive
15,OCCN1C[C@H](O)[C@@H](O)[C@H](O)[C@@H]1CO,inactive
16,Cc1cn([C@@H]2O[C@H](CO)[C@@H](O)[C@H]2F)c(=O)[nH]c1=O,inactive
17,CCc1ccc(C(=O)Nc2cc(CN3CCN(C)CC3)cc(C(F)(F)F)c2)cc1C#Cc1cnc2ccnn2c1,10.5 µM (active)
18,CNC(=O)Nc1ccc(-c2nc(N3CC4CCC(C3)O4)c3cnn(C4CCC5(CC4)OCCO5)c3n2)cc1,0.0187 µM (active)
19,CC(=O)C1=C(O)C=C2Oc3c(C(C)=O)c(O)c(C)c(O)c3C2(C)C1=O (stereo not given),inactive
20,O=[N+]([O-])c1cn2c(n1)OC[C@@H](OCc1ccc(OC(F)(F)F)cc1)C2,inactive

row,Compound,Potency
1,CN[C@H]1[C@@H](O)[C@@H]2O[C@@H]3O[C@H](C)CC(=O)[C@]3(O)O[C@@H]2[C@@H](NC)[C@H]1O,1.18 µM (active)
2,C[C@H](NC(=O)C(C#N)=Cc1cccc(Br)n1)c1ccccc1,7.43 µM (active)
3,CCC(C=C[C@@H]1OC(=O)C=C[C@H]1C)=C[C@H](C)CC=CC(C)=C[C@@H](C)C(=O)[C@@H](C)[C@H](O)[C@@H](C)CC(C)=CC(=O)O,0.022 µM (active)
4,CC(C)C[C@H](NC(=O)[C@@H](NC(=O)c1cccc(-c2ccccc2)n1)[C@@H](C)O)B(O)O,0.0209 µM (active)
5,Cc1noc(-c2ccc(CSCCC(=O)O)cc2)c1NC(=O)OC(C)c1ccccc1Cl (stereo not given),inactive
6,CC(=O)O[C@]1(C(C)=O)CC[C@H]2[C@@H]3C=C(C)C4=CC(=O)CC[C@]4(C)[C@@H]3CC[C@@]21C,inactive
7,O=C(C=CC#Cc1cccc(NS(=O)(=O)c2ccccc2)c1)NO,0.935 µM (active)
8,O=C1NCCc2[nH]c(-c3ccncc3)cc21,5.26 µM (active)
9,N#Cc1ccc(COC[C@H]2O[C@@H](n3c(NCc4ccc(Cl)c(Cl)c4)nc4c(N)ncnc43)[C@@H](O)[C@@H]2O)cc1,16.6 µM (active)
10,C[C@@H]1C(=O)O[C@H]2CC34[C@H]5C[C@@H](C(C)(C)C)C36[C@H](OC(=O)[C@@H]6O)O[C@@]4(C(=O)O5)[C@]21O (stereo not given in full),inactive
11,COc1cc(C)c(C=CC(C)=CC=CC(C)=CC(=O)O)c(C)c1C,inactive
12,CN(C)c1ccc2cc(C(=O)N[C@@H](CCCN=C(N)CCl)C(=O)NCc3ccccc3)ccc2c1,8.33 µM (active)
13,CON=C(C(=O)N[C@@H]1C(=O)N2C(C(=O)O)=C(Cn3ccc(=N)n3CCO)CS[C@H]12)c1csc(N)n1,inactive
14,CC[C@@]1([C@@H]2O[C@@H]([C@H]3O[C@@](O)(CO)[C@H](C)C[C@H]3C)C[C@H]2C)CC[C@H]([C@]2(C)CC[C@]3(C[C@H](O)[C@@H](C)[C@@H]([C@@H](C)[C@@H](OC)[C@H](C)C(=O)O)O3)O2)O1,0.724 µM (active)
15,NC(=O)c1ncn([C@@H]2O[C@H](CO)[C@@H](O)[C@@H]2O)c1N,inactive
16,CN(C)CC[C@H](c1ccc(Cl)cc1)c1ccccn1,inactive
17,C[C@H](NCc1ccc2c(c1)nc(NC(=O)c1ccc(-c3cn[nH]c3)s1)n2CCc1ccccc1)C(C)(C)C,1.05 µM (active)
18,CC(Oc1ccc(O)cc1)(P(=O)(O)O)P(=O)(O)O,inactive
19,C=CCNc1c(O)cc2c(O)c1C[C@@H](C)C[C@H](OC)[C@@H](O)[C@@H](C)C=C(C)[C@H](OC(N)=O)[C@@H](OC)C=CC=C(C)C(=O)N2,0.296 µM (active)
20,CCN(CC)Cc1ccc2cc(COC(=O)Nc3ccc(C(=O)NO)cc3)ccc2c1,0.418 µM (active)
